# Shown are actives, neighbours in structure and some others; about 1.3% of the full set was active somewhere.
# PKM2 activator – activators of human pyruvate kinase M2. purified PKM2, Kinase-Glo ATP luminescence, activation; response scale: 0% is enzyme alone, no compound. P14618. Potency, µM (titrated, usually from 57.5 µM), for the others: top-dose activation, most hits filed as activators. 260,000 compounds, 0.34% hits. AID 1631; also: nearly all actives have a fitted effect of over 55% in size
#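 hPK-M2, >95% pure; 0.1 mM ADP / 0.5 mM PEP final; imidazole pH7.2 buffer w/ 7 mM MgCl2, 50 mM KCl; 1 h RT; Kinase-Glo lum. Intermediate enzyme activity for dual inhibitor/activator qHTS.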
# TrxR1 inh – blocks rat thioredoxin reductase 1; O89049; recombinant rTrxR1, NADPH fluorescence consumption, selenite substrate; Potency, µM (top dose mostly 114 µM), for the others: at the top dose activity change, negative = inhibition, most hits filed as inhibitors; 390,000 compounds, 1% hits; AID 588453; also: nearly all actives have a fitted effect of over 65% in size
#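 Rat TrxR1 (90 nM in the dispensed reagent) was pre-reduced with 400 uM NADPH for 5 min at room temperature, then incubated with compound for 15 min. After 400 uM selenite was added, NADPH fluorescence (Ex 340/Em 450 nm) was followed for 8 min.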
# mIDH1 inhibitor – inhibitors of human mutant IDH1 R132H | O75874 | IDH1-R132H enzyme, NADPH consumption, diaphorase/resazurin fluorescence | Potency, µM (titrated, usually from 76.6 µM), inactives show at the highest dose activity change, negative = inhibition, most hits filed as inhibitors | 390,000 compounds, 0.093% hits | AID 602179; also: nearly all actives have a fitted effect of over 65% in size
# Target sequence (O75874 whole entry R132H, stated change not applied): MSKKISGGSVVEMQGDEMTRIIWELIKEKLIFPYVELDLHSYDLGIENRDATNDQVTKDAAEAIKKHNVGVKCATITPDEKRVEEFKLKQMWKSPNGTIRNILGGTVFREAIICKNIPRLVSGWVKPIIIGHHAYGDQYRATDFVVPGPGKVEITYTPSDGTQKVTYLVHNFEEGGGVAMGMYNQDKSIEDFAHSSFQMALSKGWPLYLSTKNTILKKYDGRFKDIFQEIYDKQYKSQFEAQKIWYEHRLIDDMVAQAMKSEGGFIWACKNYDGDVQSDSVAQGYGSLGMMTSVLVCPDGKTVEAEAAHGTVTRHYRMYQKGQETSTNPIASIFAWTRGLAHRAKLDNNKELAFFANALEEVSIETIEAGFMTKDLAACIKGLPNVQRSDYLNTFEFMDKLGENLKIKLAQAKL
#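 IDH1-R132H (0.5 ug/mL) preincubated 30 min with compound, then NADPH (0.016 mM) and alpha-KG (2 mM) added; 80 min at RT, pH 7.5. Remaining NADPH coupled via diaphorase/resazurin to fluorescence (540/590 nm); concentration-response curves normalized to no-enzyme control.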
# GALK inh – inhibitors of human galactokinase; P51570; Purified GALK, Kinase-Glo residual ATP luminescence; Potency, µM (top dose mostly 57.5 µM), for the others: at the top dose activity change, negative = inhibition, most hits filed as inhibitors; 270,000 compounds, 0.007% hits
#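 GALK at 5 nM final was combined with compound, 35 uM ATP and 100 uM galactose in HEPES pH8.0 with MgCl2 and DTT. The reaction ran one hour at room temperature before luminescent ATP detection.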
# TrxR1 substrate – substrates of rat thioredoxin reductase 1; O89049; purified TrxR1 substrate turnover, NADPH consumption readout; Potency, µM (top dose mostly 114 µM), inactives show at the top dose activity change, negative = substrate turnover; 390,000 compounds, 0.01% hits; AID 588456; also: nearly all actives have a fitted effect of over 50% in size
#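 Rat TrxR1, dispensed at 90 nM, was prereduced with 400 uM NADPH (final) for 5 min at ~22 deg C, then incubated with compound 15 min before 400 uM selenite. A first-read NADPH fluorescence drop versus no-compound background flagged substrates.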
# Apoferritin bind – binds horse apoferritin like a general anesthetic | P02791 | apoferritin/1-aminoanthracene competitive binding, fluorescence | Potency, µM (titrated, usually from 77.5 µM), for the others: at the top dose activity change, negative = displacement, actives largely listed as inhibitors | 350,000 compounds, 0.074% hits | AID 485281; also: nearly all actives have a fitted effect of over 20% in size
# Target sequence (P02791 2-175 limits assumed): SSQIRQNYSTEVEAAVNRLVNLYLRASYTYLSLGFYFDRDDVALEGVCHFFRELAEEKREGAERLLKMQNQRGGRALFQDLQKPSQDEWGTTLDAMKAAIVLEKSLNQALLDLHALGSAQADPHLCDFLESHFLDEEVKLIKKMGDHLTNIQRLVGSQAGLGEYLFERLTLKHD
#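 Apoferritin-based anesthetic binding model; compound displacement of fluorescent 1-AMA measured as endpoint fluorescence after 10 minutes at room temperature, scaled to free-ligand and complex controls.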
# An asterisk follows results filed as active; ? = inconclusive; . = no result shown; [ ] = another dose, or the depositor's remark. Calls follow the shape of the dose curve; as a rule, active = well fitted curve in the direction sought with a large enough effect; inconclusive = small, poorly fitted or top-dose-only effect, or another doubt; inactive = no such curve, though single readings can be large; an effect the other way counts as inactive or inconclusive. % is scaled to controls: 0 for no effect and ±100 for the full control effect; potency is read from the fitted curve at half-maximal effect.
SMILES,PKM2 activator,TrxR1 inh,mIDH1 inhibitor,GALK inh,TrxR1 substrate,Apoferritin bind
COC(=O)C1=C(C)NC(=O)NC1c1ccc(-c2ccc(Cl)cc2)o1 (configuration not stated),-7%,-6%[57.1 µM],-16%,5%,-7%,-8%
Cc1ccc(Cl)cc1NS(=O)(=O)c1ccc(N2CCCCS2(=O)=O)cc1,.,9%[57.1 µM],10%,.,3%[57.1 µM],-17%
O=C(/C=C/c1ccco1)N1CCN(c2ncccn2)CC1,25%,40µM*,1%,1%,-9%,0%
CN(C)c1ccc(/C=N/NC(=O)c2ccccc2O)o1,?,?,10%,0%,6%[57.1 µM],-10%
Cc1ccccc1-c1ccc(C(=O)NCc2ccccc2)o1,5%,27%[57.1 µM],6%,.,25%[57.1 µM],-3%
CCCN1CCN(C(=O)c2oc3ccccc3c2NC(=O)COc2ccc(OC)cc2)CC1,.,22µM*,2%,-5%,5%,-3%
C[N+]1(CC(=O)c2ccc(F)cc2)CCc2ccccc2C1 (configuration not stated),.,?,.,.,8%,.
CCOC(=O)/C=C/C(=O)OCC(=O)Nc1c(Cl)cccc1Cl,19%,50µM*,3%,1%,2%,-16%
O=C(NC(=S)Nc1cccnc1)c1cccc(Cl)c1,.,.,-7%,.,.,.
Cc1nc(S(=O)(=O)c2ccc(Cl)cc2)c(N(C)C)o1,.,4µM*,-3%,-2%,6%,118%
CC(C)(C)CC(C)(C)N=C1Nc2cc(Cl)c(Cl)cc2N[C@]12C[C@H]1CCCC(=O)N3CC[C@@H](C2)[C@@H]13,.,20%,.,.,4%,.
CC1=NN(Cc2ccccc2)C(=O)C1C(c1ccc(Cl)cc1)C(C#N)C#N (configuration not stated),13%,25µM*,-1%,0%,-9%,-6%
N#Cc1c2c(c(Nc3ccccc3)n3c1nc1ccccc13)CCC2,-8%,6%,-3%,-3%,3%[2.29 µM],-1%
O=C(Nc1nccs1)c1cc(-c2ccco2)nc2ccccc12,24%,-7%,11%,0%,14%,-14%
O=C1NCCCc2c1oc1ccc(O)cc21,-14%,4%[57.1 µM],3%,0%,1%[57.1 µM],-4%
CCCCOC(=O)c1ccc(NC(=O)Cn2nnc3sc4c(c3c2=O)CCCC4)cc1,.,14%,.,.,-11%,?
CCCn1c(CN2CCN(C(=O)c3ccco3)CC2)nc2cc(S(=O)(=O)N(C)C)ccc21,.,20µM*,-1%,.,5%,.
Cc1ccc(S(=O)(=O)Nc2ccc(S(=O)(=O)Nc3cc(C)nc(C)n3)cc2)cc1,2%,8%,5%,-2%,1%,0%
O=C(NCc1cccs1)C1CCN(S(=O)(=O)c2ccccc2F)CC1,14µM*,19%,6%,-2%,1%,-1%
Cc1ccccc1Nc1c(-c2ccco2)nc2c(C)cccn12,.,?,-6%,.,163%,-3%
Cc1snc(S(=O)(=O)/C(C#N)=N/Nc2cccc(C(F)(F)F)c2)c1C#N,8%,-24%[57.1 µM],-10%,28µM*,-2%[57.1 µM],?
Cc1ccc(SC(CC(=O)c2ccc(C)cc2)C(=O)O)cc1 (configuration not stated),-6%,40µM*,-1%,1%,-4%,-11%
COC(=O)Cc1nnc(SCC(=O)Nc2ccccc2)c2ccccc12,.,50µM*,-9%,6%,-6%,2%
C#CCN1C(=O)C(O)(CC(=O)/C=C/C=C/c2ccccc2)c2ccccc21 (configuration not stated),8%,28µM*,9%,7%,-6%,-24%
c1ccc(OCCn2c(-c3ccco3)nc3ccccc32)cc1,-3%,14µM*,10%,-1%,13%,-23%
SMILES,PKM2 activator,TrxR1 inh,mIDH1 inhibitor,GALK inh,TrxR1 substrate,Apoferritin bind
O=S(=O)(c1ccc(Cl)cc1)c1nc(-c2ccco2)oc1SCc1ccc(F)cc1,.,27%,-7%,.,15%,-5%
O=C(NCc1ccco1)/C(=C/c1ccc(C(F)(F)F)cc1)c1nc2ccccc2[nH]1,-3%,?,-5%,0%,3%,-8%
Cc1ccc(NC(=O)c2ccccc2)cc1,-15%,19%[57.1 µM],8%,-1%,10%[57.1 µM],-16%
Cc1ccc2cc(CN(C(=O)c3ccco3)c3cccc(C)c3C)c(=O)[nH]c2c1,9%,18µM*,-20%,-1%,6%,-13%
COc1cc(C2C(C#N)=C(N)N(c3ccc(F)cc3)C3=C2S(=O)(=O)CC3)ccc1O (configuration not stated),20%,11µM*,-1%,-2%,7%,-8%
S=C(Nc1cccc(Cl)c1)Nc1cccc2cnccc12,?,45µM*,11%,-1%,-9%,-24%
CCn1cc([N+](=O)[O-])c(C(=O)N2N=C(c3ccc(Cl)c(Cl)c3)CC2c2ccccc2O)n1 (configuration not stated),22µM*,-11%,0%,0%,-5%,?
O=C(CN1CCSc2ccccc21)N1CCCCC1,.,20%[57.1 µM],5%,.,5%[57.1 µM],3%
Cc1ccc(C(=O)c2cc(C)sc2N)cc1,8%,2%[57.1 µM],5%,2%,-1%[57.1 µM],?
C/C(CC(=O)Nc1ccccn1)=N\NC(=O)c1ccccc1,4%,.,.,0%,.,-6%
CCc1nc(SCC(=O)c2cc(C)ccc2C)n[nH]1,-5%,?,9%,0%,-4%,-3%
CSc1nc(N)nc(SCC(=O)C(C)(C)C)c1C#N,1%,-10%,10%,3%,-12%[57.1 µM],-23%
Cc1ccc(S(=O)(=O)NCCNc2ccc([N+](=O)[O-])cc2C(F)(F)F)cc1,?,-6%,0%,-1%,-6%,?
COc1ccc(OC)c(S(=O)(=O)NCC(c2cccs2)S(=O)(=O)c2ccc(F)cc2)c1 (configuration not stated),.,3.2µM*,9%,.,2%[57.1 µM],24%
Cc1ccc(N/N=C(\Cc2nc3ccccc3[nH]2)c2ccccc2)cc1,6%,79µM*,4%,-2%,-3%,-1%
O=C(/C=C/c1ccco1)Nc1ccc(N2CCCC2)cc1,-1%,32µM*,13%,0%,-3%,0%
Nc1nc(N)c(S(=O)(=O)c2ccccc2)c(Nc2ccc(F)cc2)n1,.,6%,-5%,.,-8%,3%
Cc1ccc(N2C(=O)CC(Nc3ccc(Cl)c(S(=O)(=O)N(C)C)c3)C2=O)c(C)c1 (configuration not stated),-9%,50µM*,0%,0%,5%,-18%
COc1ccc2c(c1)CCc1c(C(=O)NCCCn3ccnc3)noc1-2,-1%,16µM*,5%,0%,2%,-18%
CC(C)CN1C(=O)/C(=C/c2cccs2)NC1=S,9%,14µM*,10%,-2%,-3%,-14%
COc1ccc2nc(NC(=O)c3nc(S(=O)(=O)Cc4ccccc4)ncc3Cl)sc2c1,.,-7%,0%,.,-4%,-23%
O=C(Nc1nc2ccc(F)cc2s1)c1nc(S(=O)(=O)Cc2ccccc2)ncc1Cl,.,3.5µM*,-5%,.,1%,?

# Compound activity deposited in PubChem BioAssay by National Center for Advancing Translational Sciences (NCATS).
